VACV Venus inh: vaccinia inhibition (Venus reporter); Vaccinia virus Venus reporter expression, fluorescence; Potency, µM (highest dose often 36.5 µM), without a hit: top-dose activity change, negative = inhibition, usual class: inhibitors; 0.46% of 330,000 active; AID 720580; calls by dose curve; tested in A549 cells; also: potency is read from the fitted curve at half-maximal effect; % is scaled to controls: 0 for no effect and ±100 for the full control effect; nearly all actives have a fitted effect of over 30% in size
LASV entry inh: blocks Lassa virus binding to or entry into cells; Potency, µM (titrated, usually from 37.9 µM), for inactives: top-dose activity change, negative = inhibition, usual class: inhibitors; 1.2% of 300,000 active; Lassa virus pseudotype entry inhibition, cell reporter; calls by dose curve; tested in HEK293 cells; also: potency is read from the fitted curve at half-maximal effect; % is scaled to controls: 0 for no effect and ±100 for the full control effect; nearly all actives have a fitted effect of over 50% in size
Shiga toxin inh: blocks Shiga toxin action in Vero cells | Vero cells, Shiga toxin protein synthesis inhibition reporter | inhibition, % at 38.7 µM | 9.2% of 290,000 active | AID 2315; in the data active = inhibition mostly above about 28%, no sharp cut-off; inactive = mostly below about 43%; also: 0% is about no effect
CHX counter: counter-screen hit for Shiga toxin inhibitors, cycloheximide. cell reporter, cycloheximide protein synthesis inhibition counterscreen. max response, %. 12% of 300,000 active; in the data active = max response mostly above about 13%, no sharp cut-off; inactive = mostly below about 14%; also: read at 38.3 µM for the half of the compounds with a filed dose; 0% is about no effect
MARV entry inh: Marburg virus entry inhibition; Marburg virus pseudotyped entry inhibition, cell reporter; Potency, µM (doses to about 37.8 µM), for the others: at the top dose activity change, negative = inhibition, most hits filed as inhibitors; 1.8% of 300,000 active; calls by dose curve; tested in HEK293 cells; also: potency is read from the fitted curve at half-maximal effect; % is scaled to controls: 0 for no effect and ±100 for the full control effect
VACV mCherry inh: inhibitors of vaccinia virus infection (mCherry reporter signal); Vaccinia virus mCherry reporter infection, fluorescence; Potency, µM (doses to about 36.5 µM), for the others: top-dose activity change, negative = inhibition, most hits filed as inhibitors; 0.63% of 310,000 active; AID 720579; calls by dose curve; tested in A549 cells; also: potency is read from the fitted curve at half-maximal effect; % is scaled to controls: 0 for no effect and ±100 for the full control effect; nearly all actives have a fitted effect of over 35% in size
An asterisk follows results filed as active; i = inactive; ? = inconclusive; nt = no result shown; + = active, no number; ! = not active in a repeat; [ ] = another dose, or the depositor's remark. Only a selection was taken, and hits are over-represented in it overall.

SMILES | VACV Venus inh | LASV entry inh | Shiga toxin inh | CHX counter | MARV entry inh | VACV mCherry inh
Brc1ccc(C2=N[C@@H](Cc3ccccc3)CO2)cc1 | nt | nt | + | 57* | nt | nt
O=C(Nc1nc(-c2ccc(Cl)cc2)cs1)C1CCCO1 (stereo unspecified) | -18% | -2% | 91* | 36* | 1%[46.1 µM] | -21%
Cc1ccc(S(=O)(=O)Oc2ccccc2/C=N/NC(N)=S)cc1 | 1.3µM* | ? | -10 | -6 | ? | ?
COc1ccc(NC(=O)c2csc3c2CCCC3)cc1 | nt | ? | 72* | 51* | -21% | nt
Fc1ccc(Nc2nc(-c3cccnc3)cs2)cc1 | -7% | nt | 146* | 48* | nt | ?
Cc1cccc(Cn2ccn(Cc3ccc(Cl)cc3)c(=O)c2=O)c1 | -5% | 0%[46.1 µM] | nt | nt | nt | -2%
O=C(Cc1ccc(Cl)cc1)Nc1ccccn1 | nt | nt | 24 | 36* | nt | nt
O=C(Nc1ccc(NC(=O)c2ccccc2F)cn1)c1ccco1 | -12% | ? | 36 | 18* | 4µM* | -13%
Cc1cccc(C2=NN(c3ccccc3)[C@H](CO)[C@H]2c2ccccc2)c1 | -9% | nt | i | 19 | nt | i
COc1ccc(C2(CNC(=O)c3ccc(Br)o3)CCOCC2)cc1 | -1% | 3% | -1 | -2 | 0% | nt
Cc1cc(=O)oc2c(N)c(O)ccc12 | -4% | nt | 38* | 17 | nt | i
COc1ccc(CN2C(=O)C(CC(=O)NC3CC3)CC(C(=O)N3CCOCC3)=C2C)cc1 (stereo unspecified) | 0% | nt | nt | nt | nt | 3%
O=C(NCCc1c[nH]c2ccccc12)C(=O)c1c[nH]c2ccccc12 | nt | nt | -2 | -6 | nt | nt
S=C(Nc1ccccc1)c1ccccn1 | -24% | ? | 80* | 47* | ? | nt
CC(C)NC(=O)CSc1nc2ccccc2n1CC(=O)N(C(C)C)C(C)C | -5% | 8%[46.1 µM] | 46* | 20* | 2%[46.1 µM] | -15%
CCN(CC)CCn1c(-c2ccccc2)csc1=Nc1ccccc1 | -3% | ? | nt | nt | nt | -22%
Cc1nn(CC(C)C)c(Cl)c1C(=O)N(c1ccc(Cl)cc1F)S(C)(=O)=O | -18% | ? | 17 | -2 | ? | -17%
COc1cc(C(=O)N(C)CCOc2ccccc2)ccc1OCC(=O)Nc1cccc(C(F)(F)F)c1 | ? | -29% | nt | nt | ? | ?
O=C(CCCl)Nc1nc2c(s1)CCc1ccccc1-2 | 5% | ? | 25 | 9 | ? | ?
Cc1ccc(SCC(=O)Nc2cccnc2)cc1 | -15% | 30% | nt | nt | 9% | nt
O=C(/C=C/c1ccc2ccccc2n1)c1cc(Br)ccc1O | nt | nt | 80* | 43* | nt | nt
C[C@]12c3[nH]c4ccc(Cl)cc4c3CCN1C(=O)[C@@H](CC(=O)NCC13CC4CC(CC(C4)C1)C3)C[C@@H]2C(=O)N1CCOCC1 | 13µM* | nt | nt | nt | nt | ?
CCN(C(=O)CSc1nc2ccccc2n1CC(=O)Nc1ccc(F)cc1F)c1ccccc1 | -13% | 11µM* | nt | nt | nt | -1%
CCOc1cc(-c2nnc(-c3ccco3)o2)cc(OCC)c1OCC | nt | -19% | + | 22* | -28% | nt
CC(=O)CC(C)(C)Nc1nc2ccc([N+](=O)[O-])cc2o1 | -14% | 12%[46.1 µM] | 49 | 13 | 12%[46.1 µM] | -4%
SMILES | VACV Venus inh | LASV entry inh | Shiga toxin inh | CHX counter | MARV entry inh | VACV mCherry inh
Oc1ccc(C(=S)N2CCCCCC2)cc1 | nt | -13% | -3 | -1 | 0% | nt
Fc1ccc(-c2nc3ccccn3c2NCc2ccc3c(c2)OCO3)cc1 | -10% | 11% | 5 | 15 | ? | -19%
C/C=C/c1ccc(OCC(=O)OCC)c(OC)c1 | -18% | 10%[46.1 µM] | 37 | 14* | ? | -3%
COCCN(C(=O)c1ccccc1F)c1nc(-c2ccc(OC)cc2)cs1 | -10% | -21% | 11 | -2 | ? | -10%
CCCOc1ccc(/C=N/Nc2ccccc2[N+](=O)[O-])c(OCCC)c1 | -2% | ? | 14 | 28* | -10% | -5%
Cc1ccccc1COc1ccc(-c2nnn(CC(=O)O)n2)cc1 | -5% | 1%[46.1 µM] | -3 | -2 | -2%[46.1 µM] | -3%
Cc1nnc(N/N=C/c2ccccc2F)n1N | nt | nt | -6 | 11 | nt | nt
COc1cc2oc(=O)cc(-c3cccc(-c4ccc(C(C)=O)cc4)c3)c2c(OC)c1OC | nt | nt | + | 39* | nt | nt
Cc1ccc(S(=O)(=O)N(C)C)cc1NC(=O)c1ccc2ccccc2n1 | nt | nt | 38 | 37* | nt | nt
CCOC(=O)CSc1nc2ccc(NC(=O)CSc3nnnn3Cc3ccccc3)cc2s1 | nt | -5% | -7 | -2 | -1% | nt
COC(=O)c1c(C)oc2ccc(N(C(=O)c3ccncc3)S(=O)(=O)c3ccc(C)cc3)cc12 | ? | -18% | 25 | -2 | 3.2µM* | 10µM*
CCC(C)(C)n1nnnc1C(C(C)C)N(Cc1ccco1)Cc1cc2cc3c(cc2[nH]c1=O)OCO3 (stereo unspecified) | nt | 2% | -14 | -1 | 16µM* | nt
CCn1cc(C(=O)NCCc2ccc(OC)c(OC)c2)c(=O)c2cc(S(=O)(=O)N3CCC(C)CC3)ccc21 | -18% | -24%[46.1 µM] | nt | nt | ? | -34%
COc1ccc(C(C[N+](=O)[O-])c2c(-c3ccccc3)cc3ccccn23)cc1 (stereo unspecified) | -23% | -29% | 30 | 40* | -10% | -21%
CC(=O)c1ccc(N2CCN(C(=S)Nc3cccc(Cl)c3)CC2)cc1 | -10% | -14% | -6 | -1 | 0% | -18%
COc1cc(/C=C(\C#N)C(=O)Nc2cccc(C(=O)O)c2)ccc1OCc1ccc(F)cc1 | -1% | 0% | 61* | 25* | ? | -10%
Cc1cc(/C=N/N2CCN(C)CC2)c(C)n1-c1ccccc1F | -2% | 3% | 39 | 21 | -2% | ?
COc1ccc(NC(=O)c2cc(=O)c3ccccc3o2)cc1Cl | -1% | 9% | nt | 6 | ? | -2%
COC(=O)CCNC(=O)c1ccc2nc(Cc3ccc(OC)cc3)oc2c1 | -12% | -19% | nt | nt | 5% | i
Cc1ccc(NC(=S)N2CCCC2)cc1Cl | -14% | ? | 18 | 16 | 19%[46.1 µM] | -7%
